According to paper PMC7819943, “Rice protein-binding microarrays: a tool to detect cis-acting elements near promoter regions in rice”:
The full ranking holds about 39,000 sequences; the median of “fluorescence intensity (a.u.)” is about 4,300, and the highest 2% start at about 39,000. The sample as a whole holds a higher share of the highest values than the screen did.

The sequences below were run against T1, OsSMF1 (Oryza sativa, UniProt Q6ZLB0 1-436) (assay: protein-binding microarray (RPBM); PBS, 2% BSA, 51.3 ng/ul salmon testes DNA, 50 uM zinc acetate, 200 nM TF, 25 C, 1 h; high values mean tight binding). Settings: protein: recombinant; tags: N-terminal polyhistidine and DsRed monomer fusion (pET32a); chain copies: 2; label: CyDye5-dUTP incorporated in the synthesized complementary strand; 3' TTTTT single-stranded linker to array surface; dsDNA, one strand shown.
T1 sequence: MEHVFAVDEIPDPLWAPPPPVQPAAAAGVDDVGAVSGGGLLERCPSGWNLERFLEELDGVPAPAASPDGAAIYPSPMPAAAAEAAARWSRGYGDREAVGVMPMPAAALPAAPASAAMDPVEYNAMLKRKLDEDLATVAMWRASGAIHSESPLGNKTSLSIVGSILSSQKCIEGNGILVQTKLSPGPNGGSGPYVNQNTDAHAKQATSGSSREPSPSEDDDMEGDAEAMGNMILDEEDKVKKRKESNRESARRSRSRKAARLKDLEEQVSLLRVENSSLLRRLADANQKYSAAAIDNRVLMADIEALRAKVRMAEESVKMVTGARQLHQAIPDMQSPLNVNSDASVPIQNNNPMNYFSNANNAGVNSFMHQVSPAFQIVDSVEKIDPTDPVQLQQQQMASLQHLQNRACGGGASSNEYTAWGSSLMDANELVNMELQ
Method in brief: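 Using Ni–NTA, transcription factors fused N-terminally to polyhistidine and DsRed were purified after expression in E. coli BL21-CodonPlus. These were incubated at 200 nM with a blocked, double-stranded custom Agilent array for 1 h at 25 °C in a buffer containing 50 µM zinc acetate, and the array was washed. The binding signal is per-feature fluorescence intensity (arbitrary units) on an Axon 4000B scanner.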

Sequence | binding signal
CGCCTCCGTGGACCCGGTCCACGGGGAGATTACACCTTCACGGAGTCACCTAGTGCAG | 57600 fluorescence intensity (a.u.)
GTGAGACTGGCGAGGCCCTTCTTGCGTGGCGCTGCAAGCTCGGAGTCACCTAGTGCAG | 7600 fluorescence intensity (a.u.)
GAAGCCATCCACGCGGCACCATCGGACGGCTCTCGCGCCCCGGAGTCACCTAGTGCAG | 5210 fluorescence intensity (a.u.)
CCCATAACTGAATTGTTAATTTTGTCACGCGAGCAACGCACGGAGTCACCTAGTGCAG | 19300 fluorescence intensity (a.u.)
AGACCCAAGTCACTCTCTCCGCTCCAGTCTCCACTCTCCACGGAGTCACCTAGTGCAG | 23100 fluorescence intensity (a.u.)
ACCGACGTTTAATCCCTGAGAGCCAGCCGTTGGCTGTGTACGGAGTCACCTAGTGCAG | 65500 fluorescence intensity (a.u.)
TTTATTATTAGTTTACGTTTAATACTTCTAATTAGTATAACGGAGTCACCTAGTGCAG | 3240 fluorescence intensity (a.u.)
CGGTCCGGGCGATTTGACCGGTCAAAAGGCGTGGCCACGACGGAGTCACCTAGTGCAG | 3850 fluorescence intensity (a.u.)
CATGTCAGGACGCCACGTCATCATGCTCTCTCTTTCCCCTCGGAGTCACCTAGTGCAG | 33600 fluorescence intensity (a.u.)
TGAAATACTTACAAGTCGATCGAACAACACCTGTCATCATCGGAGTCACCTAGTGCAG | 4160 fluorescence intensity (a.u.)
CCGCCTCGCCGCGTGCCTCTGGAACAATCTGGCGCTGCCGCGGAGTCACCTAGTGCAG | 3700 fluorescence intensity (a.u.)
CCCGCCGTCGCCGGGGAAGACGACACGCCCGCCGTCCTTGCGGAGTCACCTAGTGCAG | 3580 fluorescence intensity (a.u.)
TCATACTGCCATCATACCATCCTACAATAGACAAATTTAACGGAGTCACCTAGTGCAG | 54300 fluorescence intensity (a.u.)
CAACCATGGCGTCATCCTCTTCCTCCTCCTCCTCCTCCTCCGGAGTCACCTAGTGCAG | 5800 fluorescence intensity (a.u.)
ACTGACATCGAGGCCCCACGTGTCAGTGACCCAGTTCTTTCGGAGTCACCTAGTGCAG | 13400 fluorescence intensity (a.u.)
AAATCAGGAGCCTCTGCCATTGGTTTGTGAAGCTACATCGCGGAGTCACCTAGTGCAG | 65500 fluorescence intensity (a.u.)
CACCGCCCCATCGATCTCCGCCCGGCCGCCACCAATCTCGCGGAGTCACCTAGTGCAG | 3310 fluorescence intensity (a.u.)
AAGAAAATCTCCTGTCTCAGTCTCCTCCGCTCCTTGCGCCCGGAGTCACCTAGTGCAG | 54400 fluorescence intensity (a.u.)
AAGAGAAAATTCAAGAAATATCATTACCAAAGTCCAAGAACGGAGTCACCTAGTGCAG | 52800 fluorescence intensity (a.u.)
TCGAAGAAGCCCTTTATTTCTCTTTTCGATACTCACACAACGGAGTCACCTAGTGCAG | 3260 fluorescence intensity (a.u.)
GATCTGTCACTGTATGGAATGATGCAAAGCTGCTGCTGATCGGAGTCACCTAGTGCAG | 32000 fluorescence intensity (a.u.)

Sequence | binding signal
AGATCATTAGTTAGCACATATCATCCACATCATCCTATTTCGGAGTCACCTAGTGCAG | 5980 fluorescence intensity (a.u.)
TATGTGGACCATAGTGGCCTTCGGCAATATGGATTAGTAGCGGAGTCACCTAGTGCAG | 47700 fluorescence intensity (a.u.)
GCGGTAGCCAAGCCTGCCACGTCAGCTCTCGCGCAACGTCCGGAGTCACCTAGTGCAG | 34600 fluorescence intensity (a.u.)
GACGGCGCGGTCGACCCACCGTCTGCCACGTCAGCTTGCCCGGAGTCACCTAGTGCAG | 50100 fluorescence intensity (a.u.)
GACTAATCAAACAATTTCCCTCGCTATTAGTCACTGACAGCGGAGTCACCTAGTGCAG | 3590 fluorescence intensity (a.u.)
GTAGAATTATAAAATATATTGTGTACACAATAGGTTTATGCGGAGTCACCTAGTGCAG | 3330 fluorescence intensity (a.u.)
TTTAACTATGAGAATATATAGTACGTGTTGAGACATGAAACGGAGTCACCTAGTGCAG | 27800 fluorescence intensity (a.u.)
AAATTTAAGAATTTTCGGATGCACTTAAAGAAGGACAAGTCGGAGTCACCTAGTGCAG | 11000 fluorescence intensity (a.u.)
TTATAACACAAAACACATATGAAGCGCACTCTACCACGCACGGAGTCACCTAGTGCAG | 32200 fluorescence intensity (a.u.)
CTTCAGTCCCGGTTGGTAAGGCTCAGCCGGCCACGTGGCTCGGAGTCACCTAGTGCAG | 17200 fluorescence intensity (a.u.)
GGTGGGGACCACCAGGACGGACGTGTAGGGCCTCCTGAAGCGGAGTCACCTAGTGCAG | 4270 fluorescence intensity (a.u.)
AATCAGATGATCGGTGCTGCAGCCATCATTGAAGCCTGTGCGGAGTCACCTAGTGCAG | 3400 fluorescence intensity (a.u.)
TAGTTCTGAAGTCTGAAATCCTTGCGGTCCTTCACCGCCTCGGAGTCACCTAGTGCAG | 55000 fluorescence intensity (a.u.)
TGATTATTTGTGAAATAAAATGAGATAAAATGTGATTTTACGGAGTCACCTAGTGCAG | 28600 fluorescence intensity (a.u.)
CCCAATCCGAACGGGACAGCTGCCCACGTGCGACCCATGTCGGAGTCACCTAGTGCAG | 4920 fluorescence intensity (a.u.)
AATCCATAATTAGAGAATGTTTACTGTAGCATCACATAGGCGGAGTCACCTAGTGCAG | 3290 fluorescence intensity (a.u.)
CGGTGCGAGGTACTACGTCAAGGCGTACGAGGCCAGGTACCGGAGTCACCTAGTGCAG | 3140 fluorescence intensity (a.u.)
TTCTACAACTTGGACCATAAAACGTGTAGTTTTGTGAAATCGGAGTCACCTAGTGCAG | 3570 fluorescence intensity (a.u.)
ATTGTTTAGTATTGCGTTATGTTATGTTACTTTTGATACACGGAGTCACCTAGTGCAG | 14400 fluorescence intensity (a.u.)
TTGAAACTGTGCATGCGCATCACCTTCATGCCCAAAATTTCGGAGTCACCTAGTGCAG | 3160 fluorescence intensity (a.u.)
TGACTGCTGGCTCACATCCAGTCATTGGCTTAGCTAGCTGCGGAGTCACCTAGTGCAG | 4160 fluorescence intensity (a.u.)
